Compounds with a hit are over-represented: about 32% of the library has one in this group of screens.
PostGolgi ctrl – growth of the yeast control strain, post-Golgi counter-screen. hit rate 5% among 98,000. efflux-deficient yeast background strain, growth absorbance A615, 16 h. inhibition, % at 10 µM
CYP2C19 activ – increases human CYP2C19 enzyme activity. 96,000 tested, under 10 active. recombinant CYP2C19, luciferin-H EGE luminescence; stronger effect = higher value; 0 = fully inhibited enzyme, 1 = untreated enzyme. AID 1025. P33261. activation factor at 5 µM;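 active = activation factor of at least 2 at 5 µM in the primary screen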;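 also: 0 = wells with 2.5 mM tranylcypromine and 1 = vehicle-only wells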
Target sequence (P33261 whole entry, looked up): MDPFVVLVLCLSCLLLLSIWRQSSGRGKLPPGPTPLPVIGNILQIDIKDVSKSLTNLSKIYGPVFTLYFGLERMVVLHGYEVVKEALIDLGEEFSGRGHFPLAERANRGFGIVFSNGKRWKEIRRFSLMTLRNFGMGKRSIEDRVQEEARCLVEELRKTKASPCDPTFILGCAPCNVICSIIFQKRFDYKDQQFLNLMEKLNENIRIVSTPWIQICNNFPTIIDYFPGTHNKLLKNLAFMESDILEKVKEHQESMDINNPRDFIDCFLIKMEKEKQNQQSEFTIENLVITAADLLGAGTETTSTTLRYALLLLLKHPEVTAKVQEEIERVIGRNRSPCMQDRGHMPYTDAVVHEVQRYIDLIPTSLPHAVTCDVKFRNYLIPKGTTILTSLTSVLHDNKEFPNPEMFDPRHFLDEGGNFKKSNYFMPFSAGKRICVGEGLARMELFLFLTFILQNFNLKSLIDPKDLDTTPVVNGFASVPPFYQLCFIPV
PostGolgi yeast – growth inhibition of a yeast mutant, post-Golgi transport screen; inhibition, % at 10 µM; AID 739; post-Golgi transport phenotypic cell assay; hit rate 0.9% among 98,000;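 also: yeast cells grown in 1536-well plates; yeast grown about 18 h at 30C before absorbance read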
CYP2C9 inhib – human CYP2C9 inhibition. P11712. CYP2C9 Supersomes, luciferin-H conversion, luminescence. inhibition, % at 5 µM. hit rate 20% among 96,000. AID 777;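 active = blocking of liver enzyme CYP2C9 beyond about 50% at 5 µM, limit read from the data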
CYP2C9 act – CYP2C9 (human) activation; hit rate 1.4% among 96,000; recombinant CYP2C9, luciferin-H conversion, luminescence; stronger effect = higher value; factor 1 = untreated enzyme, 0 = blocked; activation factor at 5 µM; AID 1024;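 active = activation factor of 2 or more for CYP2C9 at a 5 µM dose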;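 also: 0 = sulfaphenazole-blocked wells and 1 = vehicle-only wells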
CYP2C19 inhib – inhibitors of human CYP2C19 | P33261 | CYP2C19 Supersomes, luciferin-H EGE luminescence, 30 min | inhibition, % at 5 µM | hit rate 21% among 96,000;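 active = CYP2C19 inhibition above a set limit at 5 µM in the primary screen, cut at about 50% in these data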;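 also: plate controls were negative control wells for no effect and 2.5 mM tranylcypromine positive control for full effect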
An asterisk follows results filed as active. Rule as the data show it, unless noted: active = inhibition above about 30%; inactive = the rest.

What do the screens show for `Cc1ccc(S(=O)(=O)CCc2nnc(NC(=O)c3ccccn3)s2)cc1`?
PostGolgi ctrl: 0; CYP2C19 activ: 1; PostGolgi yeast: 3; CYP2C9 inhib: 4; CYP2C9 act: 1; CYP2C19 inhib: 2

Results for S=C(c1ccc2c(c1)OCO2)N1CCCCCC1 ?
PostGolgi ctrl: 9; CYP2C19 activ: 0; PostGolgi yeast: -3; CYP2C9 inhib: 55*; CYP2C9 act: 0.5; CYP2C19 inhib: 99*

What do the screens show for `C=CCn1c(SCc2nc(N)nc(N(C)C)n2)nnc1-c1cccnc1`?
PostGolgi ctrl: 33*; CYP2C19 activ: 0.5; PostGolgi yeast: -3; CYP2C9 inhib: 15; CYP2C9 act: 0.8; CYP2C19 inhib: 49

What do the screens show for `COc1ccc(-c2csc(C3=C(O)CN(Cc4ccc(Cl)cc4)C3=N)n2)cc1OC`?
PostGolgi ctrl: -4; CYP2C19 activ: 0.6; PostGolgi yeast: -4; CYP2C9 inhib: 89*; CYP2C9 act: 0.1; CYP2C19 inhib: 43

How did O=C(CN(C(=O)Cn1nnc(-c2cccs2)n1)c1ccc2c(c1)OCCO2)NCc1ccccc1 do in these assays?
PostGolgi ctrl: 6; CYP2C19 activ: 0.4; PostGolgi yeast: -2; CYP2C9 inhib: 96*; CYP2C9 act: 0; CYP2C19 inhib: 60*

How did CCc1sc(N2C(=O)C3C4CCC(C4=C(C)C)C3C2=O)nc1-c1ccccc1 (stereo not drawn) do in these assays?
PostGolgi ctrl: 17; CYP2C19 activ: 0.9; PostGolgi yeast: -9; CYP2C9 inhib: -33; CYP2C9 act: 1.3; CYP2C19 inhib: 15

Results for O=C(CSc1nnc(COc2ccc(Cl)cc2)o1)N1c2ccccc2CCc2ccccc21 ?
PostGolgi ctrl: 31*; CYP2C19 activ: 0.7; PostGolgi yeast: -8; CYP2C9 inhib: 74*; CYP2C9 act: 0.3; CYP2C19 inhib: 28

How did CCOc1ccc(-n2c(SCc3ccc(C(=O)OC)o3)nc3c(c2=O)SCC3)cc1 do in these assays?
PostGolgi ctrl: 30; CYP2C19 activ: 0.2; PostGolgi yeast: 4; CYP2C9 inhib: 87*; CYP2C9 act: 0.1; CYP2C19 inhib: 82*

How did COc1ccccc1OCC(=O)Nc1ccc(S(=O)(=O)Nc2nc(C)cc(C)n2)cc1 do in these assays?
PostGolgi ctrl: 4; CYP2C19 activ: 0.6; PostGolgi yeast: 7; CYP2C9 inhib: 70*; CYP2C9 act: 0.3; CYP2C19 inhib: 38

How did O=C(c1ccc(Br)o1)N(Cc1ccccc1)c1ccccn1 do in these assays?
PostGolgi ctrl: 6; CYP2C19 activ: 0.3; PostGolgi yeast: 3; CYP2C9 inhib: 22; CYP2C9 act: 0.8; CYP2C19 inhib: 72*

Results for Cc1ccsc1-c1nc(CSCC(=O)NCc2ccc3c(c2)OCO3)c(C)o1 ?
PostGolgi ctrl: 13; CYP2C19 activ: 0.5; PostGolgi yeast: -2; CYP2C9 inhib: 79*; CYP2C9 act: 0.2; CYP2C19 inhib: 46

Results for CC(=O)NC1=NC(=O)/C(=C/N2CCOCC2)S1 ?
PostGolgi ctrl: 20; CYP2C19 activ: 1; PostGolgi yeast: -5; CYP2C9 inhib: -8; CYP2C9 act: 1.1; CYP2C19 inhib: 1

What do the screens show for `COc1ccc(C(=O)Nc2cccc(C(=O)N3CCN(C)CC3)c2)cc1`?
PostGolgi ctrl: 1; CYP2C19 activ: 0.9; PostGolgi yeast: -5; CYP2C9 inhib: 16; CYP2C9 act: 0.8; CYP2C19 inhib: 15

What do the screens show for `Cc1ccccc1Cn1ccc(-c2ccc(Cl)cc2)c(C#N)c1=O`?
PostGolgi ctrl: -4; CYP2C19 activ: 1; PostGolgi yeast: -16; CYP2C9 inhib: 14; CYP2C9 act: 0.9; CYP2C19 inhib: 0

What do the screens show for `Cc1ccc(N(CN2C(=O)NC(C)(C)C2=O)CN2C(=O)NC(C)(C)C2=O)cc1`?
PostGolgi ctrl: 4; CYP2C19 activ: 0.5; PostGolgi yeast: 7; CYP2C9 inhib: -3; CYP2C9 act: 1; CYP2C19 inhib: 51*

What do the screens show for `CC1(C(=O)O)CCC(C(=O)NCCc2ccccc2)C1(C)C` (stereo not drawn)?
PostGolgi ctrl: 0; CYP2C19 activ: 1; PostGolgi yeast: -2; CYP2C9 inhib: -10; CYP2C9 act: 1.1; CYP2C19 inhib: -1

How did CNC(=O)CSc1nnc(COc2ccc(Cl)cc2)n1CCOC do in these assays?
PostGolgi ctrl: 15; CYP2C19 activ: 0.9; PostGolgi yeast: -4; CYP2C9 inhib: 22; CYP2C9 act: 0.8; CYP2C19 inhib: 8

How did CC1=CC(C)C2C(=O)N(O)C(=O)C2C1 (stereo not drawn) do in these assays?
PostGolgi ctrl: 8; CYP2C19 activ: 1; PostGolgi yeast: -3; CYP2C9 inhib: 5; CYP2C9 act: 1; CYP2C19 inhib: 3

How did O=C(Nc1ccccc1)Nc1cccc(Cl)c1 do in these assays?
PostGolgi ctrl: 24; CYP2C19 activ: 0.7; PostGolgi yeast: -6; CYP2C9 inhib: -30; CYP2C9 act: 1.3; CYP2C19 inhib: 30

Results for FC(F)(F)c1nc2ccccc2n2c(-c3ccc(Cl)cc3Cl)nnc12 ?
PostGolgi ctrl: 8; CYP2C19 activ: 0.7; PostGolgi yeast: 12; CYP2C9 inhib: 3; CYP2C9 act: 1; CYP2C19 inhib: 26

What do the screens show for `Clc1ccc(Cn2cc(/C=N/n3cnnc3)c3ccccc32)cc1`?
PostGolgi ctrl: 42*; CYP2C19 activ: 0.2; PostGolgi yeast: -4; CYP2C9 inhib: 40; CYP2C9 act: 0.6; CYP2C19 inhib: 80*

What do the screens show for `COc1ccccc1NC(=O)CCCC(=O)OCC(F)(F)C(F)F`?
PostGolgi ctrl: 9; CYP2C19 activ: 0.1; PostGolgi yeast: -5; CYP2C9 inhib: -182; CYP2C9 act: 2.8*; CYP2C19 inhib: 87*

How did CC1=C(C(=O)Nc2ccccc2F)C(c2ccsc2)C2=C(CC(c3ccccc3)CC2=O)N1 (stereo not drawn) do in these assays?
PostGolgi ctrl: -1; CYP2C19 activ: 0.2; PostGolgi yeast: -6; CYP2C9 inhib: 6; CYP2C9 act: 0.9; CYP2C19 inhib: 79*

How did COC(=O)COc1ccc(S(=O)(=O)N2CCN(c3ccccc3F)CC2)cc1C do in these assays?
PostGolgi ctrl: 18; CYP2C19 activ: 0.6; PostGolgi yeast: 0; CYP2C9 inhib: 26; CYP2C9 act: 0.7; CYP2C19 inhib: 43

What do the screens show for `O=C(NCCCN1CCCC1=O)Nc1ccc(F)c(Cl)c1`?
PostGolgi ctrl: 4; CYP2C19 activ: 0.8; PostGolgi yeast: -14; CYP2C9 inhib: 7; CYP2C9 act: 0.9; CYP2C19 inhib: 18

What do the screens show for `Cc1cc(C)n(-c2cc(N3CCN(S(=O)(=O)c4ccc5ccccc5c4)CC3)ccc2[N+](=O)[O-])n1`?
PostGolgi ctrl: 2; CYP2C19 activ: 0.7; PostGolgi yeast: 1; CYP2C9 inhib: 23; CYP2C9 act: 0.8; CYP2C19 inhib: 33

Results for COC(=O)c1sc(S(=O)(=O)N2CCCCC2)c(C(=O)OC)c1C ?
PostGolgi ctrl: 2; CYP2C19 activ: 0.4; PostGolgi yeast: -10; CYP2C9 inhib: 39; CYP2C9 act: 0.6; CYP2C19 inhib: 62*

What do the screens show for `O=C(Nc1ccc2c(c1)OCO2)C1COc2ccccc2O1` (stereo not drawn)?
PostGolgi ctrl: -1; CYP2C19 activ: 0.3; PostGolgi yeast: -11; CYP2C9 inhib: 7; CYP2C9 act: 0.9; CYP2C19 inhib: 70*
